The values that follow come from PubChem BioAssay AID1456 (Vanderbilt High Throughput Screening Facility, 2008).

The whole screen tested about 190,000 compounds, of which about 4,100 (2.2%) were called active. Shown is part of a subset that was picked to be rich in actives. Unmarked numbers belong to inactive results.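 Rule for the calls: active = thallium flux slope and its plate-corrected score both differing from the plate sample mean at a set confidence after two filtering rounds, in either direction; inactive = the rest.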

In this experiment the target is Solute carrier family 12 member 5 (Homo sapiens) (UniProt Q9H2X9). Put plainly: KCC2 cotransporter modulators, thallium flux, primary screen, cell-based, HEK293 KCC2, FluoZin-2 fluorescence, MLSMR (AID 1456).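 Note: slope of fluorescence scaled to starting intensity during 10 to 20 s after thallium.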 The following applies: KCC2 cells, thallium flux FluoZin-2 fluorescence; at 10 µM.
Chain of Solute carrier family 12 member 5 (Homo sapiens) (Q9H2X9 whole entry, looked up): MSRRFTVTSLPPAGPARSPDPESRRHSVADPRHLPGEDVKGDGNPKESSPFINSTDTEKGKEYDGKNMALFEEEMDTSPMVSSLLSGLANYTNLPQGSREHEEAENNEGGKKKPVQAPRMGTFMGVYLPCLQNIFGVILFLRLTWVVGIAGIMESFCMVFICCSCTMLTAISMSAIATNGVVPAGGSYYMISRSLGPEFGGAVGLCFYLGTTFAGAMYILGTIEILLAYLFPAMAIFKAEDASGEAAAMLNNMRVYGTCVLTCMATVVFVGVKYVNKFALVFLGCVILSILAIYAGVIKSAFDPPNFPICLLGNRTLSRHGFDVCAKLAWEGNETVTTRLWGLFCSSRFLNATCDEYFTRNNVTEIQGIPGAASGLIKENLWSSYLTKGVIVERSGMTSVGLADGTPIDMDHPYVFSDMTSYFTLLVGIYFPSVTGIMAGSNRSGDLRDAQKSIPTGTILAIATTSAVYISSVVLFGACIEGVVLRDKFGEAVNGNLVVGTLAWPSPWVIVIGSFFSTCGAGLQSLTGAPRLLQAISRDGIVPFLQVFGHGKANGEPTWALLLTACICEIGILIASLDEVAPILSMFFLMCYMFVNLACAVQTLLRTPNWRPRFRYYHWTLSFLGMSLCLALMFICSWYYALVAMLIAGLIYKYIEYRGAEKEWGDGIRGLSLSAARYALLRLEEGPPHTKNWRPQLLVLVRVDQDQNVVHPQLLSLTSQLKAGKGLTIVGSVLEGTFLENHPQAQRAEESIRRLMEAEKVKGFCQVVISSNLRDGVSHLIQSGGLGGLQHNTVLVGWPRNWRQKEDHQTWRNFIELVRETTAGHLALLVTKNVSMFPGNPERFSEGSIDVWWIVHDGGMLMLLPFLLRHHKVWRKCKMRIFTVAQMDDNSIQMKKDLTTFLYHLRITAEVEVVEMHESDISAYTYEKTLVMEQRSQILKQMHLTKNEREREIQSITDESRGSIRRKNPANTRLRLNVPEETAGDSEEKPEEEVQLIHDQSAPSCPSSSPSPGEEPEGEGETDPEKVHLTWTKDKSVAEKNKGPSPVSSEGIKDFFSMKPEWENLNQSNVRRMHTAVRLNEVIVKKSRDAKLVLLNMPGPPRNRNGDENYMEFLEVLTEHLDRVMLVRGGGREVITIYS
On to `CC1Cc2ccccc2N1S(=O)(=O)c1ccc(Cl)nc1` (stereo unspecified), for which the B-score of Tl+ flux slope (higher = more flux/activation; lower = inhibition) was -1.44.

For the compound `Cc1cccc(C)c1NC(=O)CSc1nnc(-c2ccccc2)n1Cc1ccc2c(c1)OCO2`, the B-score of Tl+ flux slope (higher = more flux/activation; lower = inhibition) is -0.0425.

On to `S=c1[nH]nc(-c2ccco2)n1/N=C/c1ccc(Br)s1`, for which the B-score of Tl+ flux slope (higher = more flux/activation; lower = inhibition) is 12.6 (active).

Consider `CC(C)(C)C(=O)NNC(=O)c1ccc(Oc2cc(Cl)cc(Cl)c2)o1`, for which the B-score of Tl+ flux slope (higher = more flux/activation; lower = inhibition) was 4.1.

Take `S=c1nc(C23CC4CC(CC(C4)C2)C3)nc2sccn12`: the B-score of Tl+ flux slope (higher = more flux/activation; lower = inhibition) is 2.46.

Regarding `O=C(O)c1ccccc1OCc1ccccc1Cl`, the B-score of Tl+ flux slope (higher = more flux/activation; lower = inhibition) was 0.00686.

`S=c1[nH]nc(CSCc2ccc(Cl)cc2Cl)n1-c1ccccc1`: the B-score of Tl+ flux slope (higher = more flux/activation; lower = inhibition) was 38.3 (active).

Consider `CC1(C)C=C2[C@H]3CC[C@@H]4[C@@]5(C)CCC(=O)C(C)(C)[C@@H]5CC[C@@]4(C)[C@]3(C)CC[C@@]2(C(=O)O)CC1`, for which the B-score of Tl+ flux slope (higher = more flux/activation; lower = inhibition) was 5.9 (active).

Consider `Cc1ccc(/C=N\n2c(-c3ccccc3)n[nH]c2=S)s1`, for which the B-score of Tl+ flux slope (higher = more flux/activation; lower = inhibition) was 5.99 (active).

Regarding `COc1ccc(/C=C/C(=O)c2cc(Br)ccc(=O)c2O)cc1`, the B-score of Tl+ flux slope (higher = more flux/activation; lower = inhibition) was 22.3 (active).

Consider `NS(=O)(=O)c1ccc(NC2=CC(c3ccc(F)cc3)N(c3ccc(S(N)(=O)=O)cc3)C2=O)cc1` (stereo unspecified), for which the B-score of Tl+ flux slope (higher = more flux/activation; lower = inhibition) is -4.18.

Turning to `CCc1ccc(-n2c(SCc3cc(=O)n4cc(Br)ccc4n3)nc3[nH]ncc3c2=O)cc1`, the B-score of Tl+ flux slope (higher = more flux/activation; lower = inhibition) was -1.01.

`O=C1CSC(=S)N1/N=C/c1ccc(O)c([N+](=O)[O-])c1`: the B-score of Tl+ flux slope (higher = more flux/activation; lower = inhibition) was 0.571.

Regarding `Fc1cc(F)c2nc(Nc3nc4c(F)cccc4s3)sc2c1`, the B-score of Tl+ flux slope (higher = more flux/activation; lower = inhibition) was 69.3 (active).

In the case of `CCN(CC)c1ccc(NC(=O)C2CCC(CNc3c(N4CCCC4)c(=O)c3=O)CC2)c(C)c1` (stereo unspecified), the B-score of Tl+ flux slope (higher = more flux/activation; lower = inhibition) was 1.27.

`N#Cc1ccccc1Sc1ccccc1C(=O)OCC(=O)NC1CCCCC1`: the B-score of Tl+ flux slope (higher = more flux/activation; lower = inhibition) was -0.81.

For `C/C(Cc1ccccc1)=N\NC(=O)CNC(=O)c1ccc2c(c1)OCCO2`, the B-score of Tl+ flux slope (higher = more flux/activation; lower = inhibition) was 0.0985.

As for `Cc1ccc(-c2csc(NNC(=O)c3ccccc3)n2)cc1`, the B-score of Tl+ flux slope (higher = more flux/activation; lower = inhibition) is -5.47.

On to `CN1CCC(=NNC(=O)CN(c2cccc(Cl)c2)S(C)(=O)=O)CC1`, for which the B-score of Tl+ flux slope (higher = more flux/activation; lower = inhibition) was 0.643.

On to `Nc1scc[n+]1Cc1cccc2cccnc12`, for which the B-score of Tl+ flux slope (higher = more flux/activation; lower = inhibition) was -0.326.

Turning to `CC(=O)c1cccc(S(=O)(=O)N2CCC(n3nnc4cc(F)ccc43)CC2)c1`, the B-score of Tl+ flux slope (higher = more flux/activation; lower = inhibition) is -0.212.

As for `O=C(Cn1nnc(N2CCCCC2)n1)c1ccc(Cl)c(Cl)c1`, the B-score of Tl+ flux slope (higher = more flux/activation; lower = inhibition) was -0.13.

As to `COc1ccc(CNC(=O)CCC(=O)Nc2nnc(C(C)C)s2)cc1`, the B-score of Tl+ flux slope (higher = more flux/activation; lower = inhibition) is 0.0451.

As for `C/C(=N\NC(=O)c1cccnc1)c1ccc(-n2ccnc2)cc1`, the B-score of Tl+ flux slope (higher = more flux/activation; lower = inhibition) is 0.898.

Take `CCOC(=O)c1cccnc1NC(=O)c1ccncc1`: the B-score of Tl+ flux slope (higher = more flux/activation; lower = inhibition) was 0.477.

For the compound `CC(C)CCNC(=O)C1CCC(CNc2c(N3CCC(C)CC3)c(=O)c2=O)CC1` (stereo unspecified), the B-score of Tl+ flux slope (higher = more flux/activation; lower = inhibition) was 0.284.

Take `O=C(NC1CCN(Cc2ccccc2)CC1)c1c(F)cccc1F`: the B-score of Tl+ flux slope (higher = more flux/activation; lower = inhibition) was -1.12.

As for `Cc1n[nH]c(=S)n1/N=C/c1ccc(Br)o1`, the B-score of Tl+ flux slope (higher = more flux/activation; lower = inhibition) is -0.354.

In the case of `CC(=O)c1sc(NC(=O)c2ccc(C)cc2)nc1C`, the B-score of Tl+ flux slope (higher = more flux/activation; lower = inhibition) is 0.0252.

Consider `CCn1c(O)c(N=NC2=NC(=O)CS2)c2cc(C)ccc21`, for which the B-score of Tl+ flux slope (higher = more flux/activation; lower = inhibition) was 8.24 (active).

As for `O=C(COC(=O)CNC(=O)c1ccco1)Nc1ccc(F)cc1`, the B-score of Tl+ flux slope (higher = more flux/activation; lower = inhibition) is 0.652.

Regarding `O=C(O)CCN(Cc1ccccc1)S(=O)(=O)c1c(Cl)cccc1Cl`, the B-score of Tl+ flux slope (higher = more flux/activation; lower = inhibition) was -6.63 (active).

With `c1ccc(-c2nnc3n2NC(c2ccc4c(c2)OCO4)S3)cc1` (stereo unspecified), the B-score of Tl+ flux slope (higher = more flux/activation; lower = inhibition) was 17.9 (active).

As for `C/C(=N\NC(=O)C(N)=O)c1ccc2c(c1)OCCO2`, the B-score of Tl+ flux slope (higher = more flux/activation; lower = inhibition) was 0.474.

For the compound `C=CCN(C(=O)Nc1ccc2c(c1)nc(C)n2C)c1ccccc1`, the B-score of Tl+ flux slope (higher = more flux/activation; lower = inhibition) was -0.205.

As for `O=C(CN1C(=O)/C(=C/c2ccccc2F)Sc2ccccc21)NCc1cccnc1`, the B-score of Tl+ flux slope (higher = more flux/activation; lower = inhibition) was -1.86.

Regarding `COc1ccccc1CNC(=O)Cn1c(=O)oc2cc(Cl)ccc21`, the B-score of Tl+ flux slope (higher = more flux/activation; lower = inhibition) was 0.172.

`Cc1ccc2c(C)c(C(=O)N3CCC(N4CCC(C(=O)NC5CC5)CC4)CC3)oc2c1`: the B-score of Tl+ flux slope (higher = more flux/activation; lower = inhibition) is -1.04.

`Cc1oc(-c2ccccc2F)nc1CS(=O)(=O)CC(=O)NCCCN(C)C1CCCCC1`: the B-score of Tl+ flux slope (higher = more flux/activation; lower = inhibition) was -0.282.

Take `O=C(Oc1c(-c2ccco2)oc2ccccc2c1=O)c1cccnc1`: the B-score of Tl+ flux slope (higher = more flux/activation; lower = inhibition) is 40.4 (active).

`O=C(CCCOc1ccc(Cl)cc1Cl)NNC(=O)C1CCC1`: the B-score of Tl+ flux slope (higher = more flux/activation; lower = inhibition) is -0.669.

In the case of `O=C(NCc1ccco1)c1nc(-c2ccccc2)n(-c2ccccc2)n1`, the B-score of Tl+ flux slope (higher = more flux/activation; lower = inhibition) is -2.03.

With `O=C(COc1ccccc1)N1CCN=C1SCc1cccc(F)c1`, the B-score of Tl+ flux slope (higher = more flux/activation; lower = inhibition) is 0.197.

Take `CSc1nc2sc3c(c2c(=O)[nH]1)CCc1ccccc1-3`: the B-score of Tl+ flux slope (higher = more flux/activation; lower = inhibition) is 0.526.

In the case of `Cc1ccc(OC(=O)c2c(C)nn(-c3ccccc3)c2C)cc1`, the B-score of Tl+ flux slope (higher = more flux/activation; lower = inhibition) was 0.00646.

Take `O=C(CCCn1c(SCC(=O)c2ccccc2)nc2ccccc2c1=O)NCC1CCCO1` (stereo unspecified): the B-score of Tl+ flux slope (higher = more flux/activation; lower = inhibition) was -0.113.
